In the library only some 3.1% were active in any assay of this set; here they are far more common.
PP5 inh – inhibitors of human protein phosphatase 5 (PP5). inhibition, % at 6.7 µM. 320,000 compounds, 0.18% hits. purified PP5c, OMFP substrate fluorescence. P53041. AID 1987;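 active = inhibition above the campaign's mean inhibition across all tested compounds plus 3 SD, cut at about 9.5% in these data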
Target sequence (P53041 whole entry, looked up): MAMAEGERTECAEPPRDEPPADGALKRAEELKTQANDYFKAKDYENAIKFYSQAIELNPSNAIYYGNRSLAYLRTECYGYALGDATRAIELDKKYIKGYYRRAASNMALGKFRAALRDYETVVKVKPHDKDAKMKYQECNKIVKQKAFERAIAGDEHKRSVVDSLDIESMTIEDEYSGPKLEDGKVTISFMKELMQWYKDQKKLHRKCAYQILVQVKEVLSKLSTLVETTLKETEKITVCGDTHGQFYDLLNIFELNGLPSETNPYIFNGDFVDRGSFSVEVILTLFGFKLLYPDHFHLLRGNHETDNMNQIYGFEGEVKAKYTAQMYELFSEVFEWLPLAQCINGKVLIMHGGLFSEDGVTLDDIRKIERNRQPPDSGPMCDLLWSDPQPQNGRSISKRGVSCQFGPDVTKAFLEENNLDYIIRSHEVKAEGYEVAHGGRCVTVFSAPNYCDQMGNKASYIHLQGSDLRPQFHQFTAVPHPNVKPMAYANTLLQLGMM
Beta cell apopt – beta cell apoptosis inhibition; INS-1E cytokine-induced death, ATP luminescence, 48 h; percent of positive-control rescue, neutral wells zero; protection from apoptosis, % (no concentration beside the values); 300,000 compounds, 0.8% hits; AID 435005;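 active = Every replicate reaches about 75%, or at least half do and their mean reaches it too, limit read from the data; inconclusive = At least half of replicates reach the limit but their mean does not; inactive = Under half of replicates reach the limit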;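 also: higher means more ATP so stronger rescue from cytokine killing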
SKKanGAS inh – inhibitors of SKKanGAS S. pyogenes growth in kanamycin (SK-promoter or general growth effect) | AID 1662 | inhibition, % at 7.5 µM | BacTiter-Glo, 6 h | 300,000 compounds, 1.3% hits;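 active = mean replicate score, as percent of positive control median, at least 50; inconclusive = mean below 50 but one replicate at or above 50; inactive = mean and every replicate below 50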;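 also: strain carries kanamycin resistance gene driven by streptokinase promoter and grows in 40 µg/ml kanamycin; loss of luminescence reflects streptokinase promoter inhibition or plain growth inhibition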
CSC inhib – blocks cancer stem cells; cancer stem cell-like cells viability, luminescence; inhibition, % at 7.5 µM; 300,000 compounds, 1.1% hits; AID 2717; in the data active = inhibition above about 75%; inconclusive = no clear call, values can overlap the other calls; tested in HMLE shEcad cells
PP1 inh – counter-screen for PP5 inhibitors: inhibitors of human PP1-alpha; purified PP1alpha, OMFP fluorescence; P62136; inhibition, % at 6.7 µM; 320,000 compounds, 0.9% hits; AID 2235;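 active = inhibition above the mean inhibition of all tested compounds plus 3 SD, computed separately for each screening campaign, cut at about 15% in these data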
Large screens that a line does not name were inactive.

O=C(Nc1cccc(Cl)c1N1CCCC1)c1ccc(Br)o1	SKKanGAS inh 70.3
O=C(NCc1ccc2c(c1)OCO2)c1cc2n(n1)C(C(F)(F)F)CC(c1ccc3c(c1)OCO3)N2 (stereo not given)	none
Cc1c(NC(=O)CSC2=C(C#N)C(c3ccccc3F)CC(=O)N2)c(=O)n(-c2ccccc2)n1C (stereo not given)	SKKanGAS inh 96
Cc1cccc(NC(=O)Cn2c(O)c(N=NC(=O)c3ccncc3)c3ccccc32)c1	none
CCCC(C)c1nnc(NC(=O)COc2ccc3c(c2)OCO3)s1 (stereo not given)	CSC inhib 85, PP1 inh 16
O=C(NNC(=O)c1cc(-c2ccc(Cl)c(Cl)c2)nc2ccccc12)Nc1ccccc1	SKKanGAS inh 76, CSC inhib 92
CC1CCc2c(C(=O)Nc3cccc(-c4nn[nH]n4)c3)csc2C1 (stereo not given)	SKKanGAS inh 56 (no result: Beta cell apopt)
Cc1cc(C)c(C)c(S(=O)(=O)NCC(=O)Nc2ccccc2F)c1C	none (no result: PP5 inh, Beta cell apopt, CSC inhib, PP1 inh)
CC1=Nc2ccccc2/C1=C\c1nc(-c2ccc(F)cc2)oc1O	SKKanGAS inh 81
CC(=O)NC(=S)Nc1sc2c(c1C#N)CCCCC2	none (no result: PP5 inh, Beta cell apopt, CSC inhib, PP1 inh)
COc1ccc(/C=C/C(=O)c2ccc3c(c2)OCCO3)cc1[N+](=O)[O-]	none
CCc1nnc(NC(=O)c2ccc(S(=O)(=O)N(C)c3ccccc3)cc2)o1	SKKanGAS inh 52, PP1 inh 16
O=C(O)c1cn(Cc2ccccc2)c2ccc(Cl)cc2c1=O	PP1 inh 17
CC1=C(CC(=O)c2ccccc2)C(=O)c2ccccc2C1=O	Beta cell apopt 98
Cc1cc(O)c(-c2n[nH]c3c2C(c2cccc(O)c2)N(Cc2cccnc2)C3=O)cc1Cl (stereo not given)	PP1 inh 17
COc1ccc(S(=O)(=O)n2nc(-c3cc(OC)c(OC)c(OC)c3)cc2N)cc1OC	none (no result: SKKanGAS inh)
Cc1ccc(-c2nnn(CC(=O)N3CCCCC3)n2)o1	none
CC(=O)Nc1ccc(/C=N/NC(=S)NC(C)C)cc1	none
CCn1ccnc1CN1CCc2c([nH]c3ccccc23)C1C1CCCCC1 (stereo not given)	SKKanGAS inh 79
S=C(NCc1cccs1)Nc1cc(Cl)cc(Cl)c1	SKKanGAS inh 66
O=C(Nc1cccc(Cl)c1N1CCCC1)c1cc2ccccc2o1	SKKanGAS inh 73.1
Cc1ccnc(NC(c2ccsc2)c2ccc3ccc(C)nc3c2O)c1 (stereo not given)	SKKanGAS inh 93
COc1ccc(CCNC(=O)C2CCC(=O)N2CCc2ccccc2)cc1OC (stereo not given)	none (no result: Beta cell apopt, CSC inhib)
Cc1cc(N2C(=O)C(O)=C(C(=O)c3ccco3)C2c2ccc(O)cc2)no1 (stereo not given)	none
Cc1noc(NS(=O)(=O)c2ccc(NC(=O)c3oc4ccc(Cl)cc4c3C)cc2)c1C	SKKanGAS inh 64
O=C(NN1C(=O)c2cc(Br)ccc2NC1c1ccccc1Cl)c1ccncc1 (stereo not given)	none
CCS(=O)(=O)N1Cc2ccccc2CC1C(=O)Nc1nnc(SCc2ccc(C#N)cc2)s1 (stereo not given)	SKKanGAS inh 60
CC(C)c1ccc2[nH]c3c(c2c1)CCC/C3=N\NC(=O)c1ccncc1	SKKanGAS inh 60
Oc1c(Br)cc(Br)cc1CNc1cnc2ccccc2c1	SKKanGAS inh 61.3
CN1CCN(c2ccc(NC(=O)c3ccc(-c4ccc(Cl)cc4)o3)cc2)CC1	SKKanGAS inh inconclusive, CSC inhib 105
O=S(=O)(NN1CCOCC1)c1cc(Cl)cc(Cl)c1O	none
O=C1C=C(c2cc(F)ccc2F)C[C@@H](c2ccc(Cl)cc2)C1	none (no result: SKKanGAS inh)
O=[N+]([O-])c1c(NCCCO)cc(Sc2ccc(Cl)cc2)c2nonc12	CSC inhib 88
O=C(NC(NC(=S)Nc1c(Cl)cc(Cl)cc1Cl)C(Cl)(Cl)Cl)OCc1ccccc1 (stereo not given)	SKKanGAS inh 86
O=C(N=Nc1c(O)[nH]c2ccccc12)c1cc(NS(=O)(=O)c2cccs2)cc(NS(=O)(=O)c2cccs2)c1	PP1 inh 16
CC(=O)Oc1ccc(C2=NN(c3ccccc3)C(c3ccccc3)C2)cc1 (stereo not given)	SKKanGAS inh 65, CSC inhib 108
Cc1cccc(C)c1OCC(=O)Nc1ccccc1N1CCCCC1	SKKanGAS inh 86
O=C(Nc1nnc(SCCC2OCCO2)s1)C1CC(=O)N(c2ccc(F)cc2)C1 (stereo not given)	SKKanGAS inh 54
COc1cc(C(=O)NCCOc2cccc(C)c2)c(Br)c(OC)c1OC	none
O=C(NN1C(=O)c2cc(Br)ccc2NC1c1cc(Br)cc(Br)c1O)c1ccncc1 (stereo not given)	SKKanGAS inh 58.7
NC(=O)C1CCCN(S(=O)(=O)c2ccc3ccccc3c2)C1 (stereo not given)	none
O=C(Nc1nnc(C2CC2)s1)c1cncc(Br)c1	none (no result: PP5 inh, SKKanGAS inh, PP1 inh)
CCOc1ccc(N2C(=O)CC(N(Cc3ccco3)C(C)=O)C2=O)cc1 (stereo not given)	none
O=c1[nH]c(SCc2cccc(Cl)c2)nc2[nH]ncc12	none
CCOC(=O)C1=C(C)N[C@@]2(O)c3ccccc3C(=O)[C@@]12O	none
Cc1ccc(/C=C2\SC(=S)N(C3CCS(=O)(=O)C3)C2=O)o1 (stereo not given)	none

Compound activity as filed in PubChem.
